Assay outcomes from PubChem BioAssay.
HT1080-NT tox = kills 2HG-producing HT-1080-NT fibrosarcoma cells | HT-1080-NT fibrosarcoma viability, CellTiter-Glo ATP luminescence, 48 h | Potency, µM (titrated, usually from 46.1 µM), most hits filed as cytotoxic | 1.6% of 360,000 active | AID 686970;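 further: NT is the 2HG producing partner of a matched IDH1 knockdown line; nearly all actives have a fitted effect of over 55% in size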
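Viability of the 2HG-overproducing fibrosarcoma line after 48 hours of compound exposure at 37 degrees C was determined by luminescence with CellTiter-Glo, and concentration-effect curves were then fitted and categorized.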
DT40 TDP1 no CPT = qHTS for Inhibitors of human tyrosyl-DNA phosphodiesterase 1 (TDP1): qHTS in cells in absence of CPT; DT40 Tdp1-/- hTDP1 cells, no CPT, ATP luminescence, 48 h; Potency, µM (top dose mostly 46.2 µM), actives largely listed as inhibitors; 15% of 420,000 active; AID 686978, 2013; further: nearly all actives have a fitted effect of over 55% in size
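Compound effects on proliferation are scored in DT40 Tdp1-/-;hTDP1 cells in the absence of CPT. ATP levels (CellTiter-Glo luminescence) are recorded after a ≥48 hr, 37 °C incubation.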
HT1080 IDH1KD tx = HT-1080 IDH1 knockdown cell toxicity (counter line); HT-1080 IDH1 knockdown viability, ATP luminescence, 48 h; Potency, µM (top dose mostly 46.1 µM), actives largely listed as cytotoxic; 2% of 360,000 active
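In this qHTS, HT-1080 cells depleted of IDH1 are exposed for 48 h at 37 °C to compound titrations. Toxicity is scored from CellTiter-Glo luminescence, with DMSO as full viability and medium alone as none.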
12-LOX inh = ALOX12 (human) lipoxygenase inhibition | purified 12hLO, xylenol orange hydroperoxide absorbance | Potency, µM (highest dose often 108 µM), usual class: inhibitors | 1.1% of 580,000 active
Target sequence (P18054 whole entry, looked up): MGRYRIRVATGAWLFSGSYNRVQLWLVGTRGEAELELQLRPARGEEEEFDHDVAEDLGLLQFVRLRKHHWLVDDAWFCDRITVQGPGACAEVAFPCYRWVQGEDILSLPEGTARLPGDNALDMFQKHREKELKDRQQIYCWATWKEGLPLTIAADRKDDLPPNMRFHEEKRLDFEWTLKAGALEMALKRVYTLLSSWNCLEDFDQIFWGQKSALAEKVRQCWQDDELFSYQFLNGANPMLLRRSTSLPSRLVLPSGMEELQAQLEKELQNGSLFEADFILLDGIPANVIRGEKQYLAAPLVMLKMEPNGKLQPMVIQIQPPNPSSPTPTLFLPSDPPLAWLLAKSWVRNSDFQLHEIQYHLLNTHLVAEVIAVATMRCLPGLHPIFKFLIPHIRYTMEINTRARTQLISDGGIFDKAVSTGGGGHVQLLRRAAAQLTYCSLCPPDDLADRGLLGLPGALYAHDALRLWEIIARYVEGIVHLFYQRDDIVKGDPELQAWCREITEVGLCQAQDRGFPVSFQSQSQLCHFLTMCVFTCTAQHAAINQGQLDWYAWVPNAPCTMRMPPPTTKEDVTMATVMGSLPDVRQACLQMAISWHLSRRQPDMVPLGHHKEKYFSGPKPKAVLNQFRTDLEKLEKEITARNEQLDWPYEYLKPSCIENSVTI
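Hydroperoxide product was detected by ferrous iron/xylenol orange as the 573 to 405 nm absorbance ratio. Arachidonic acid at 40 uM (final) was turned over for 30 min at room temperature by 150 nM human 12hLO, pH 7.0 Hepes buffer, after 15 min compound preincubation.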
TDP1 cell CPT = DT40-hTDP1 cell growth loss with CPT; chicken DT40 Tdp1-/-;hTDP1 cells + 20 nM CPT, ATP luminescence, 48 h; Potency, µM (series often up to 46.2 µM), most hits filed as inhibitors; 12% of 420,000 active; further: nearly all actives have a fitted effect of over 55% in size
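Chicken DT40 Tdp1-/- cells complemented with human TDP1, 400 cells/well, exposed to compounds plus 20 nM camptothecin for at least 48 h at 37 C; viability read as ATP content by CellTiter-Glo luminescence.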
IL-1B inflam inh = blocks inflammasome-driven IL-1 beta release. 4.7% of 360,000 active. THP-1 LPS/ATP IL-1B secretion, AlphaLISA, 16 h; active compounds read low. activity change, % at 57.5 µM. AID 743279; in the data active means activity change below about -50%; inconclusive means mostly about -30% to -49%
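Secreted IL-1B measured by AlphaLISA bead assay after 16 h compound exposure of THP-1 cells; compounds (final up to 57.5 uM) added 1 h before LPS (250 ng/mL) and ATP (1.25 mM) stimulation; lower signal means less secretion.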
Hits are given with their value; 0 = inactive; ? = inconclusive; - = not tested or not shown; ! = not confirmed by another sample; [ ] = another dose, or the depositor's remark. Only a selection was taken, and hits are over-represented in it overall. Unless noted, the call rests on the fitted dose curve; in most records, active means well fitted curve in the direction sought with a large enough effect; inconclusive means small, poorly fitted or top-dose-only effect, or another doubt; inactive means no such curve, though single readings can be large; an effect the other way counts as inactive or inconclusive.

SMILES	HT1080-NT tox	DT40 TDP1 no CPT	HT1080 IDH1KD tx	12-LOX inh	TDP1 cell CPT	IL-1B inflam inh
O=C(N=Nc1c(O)[nH]c2ccccc12)c1ccco1	0	16µM	0	0	?	?
COCCCN(C(=O)c1ccco1)c1nc(-c2cc(OC)ccc2OC)cs1	?	?	0	0	?	0
COc1cc(/C=C(\C#N)C(=O)C(C)(C)C)ccc1OCc1ccccc1Cl	-	-	-	0	-	-
O=C(Nc1nc2ccccc2[nH]1)c1ccccc1OC(F)F	0	?	0	0	0	0
COc1ccc2nc3sc(C(=O)NCCN4CCc5ccccc5C4)cc3cc2c1	0	16µM	0	0	21µM	0
COc1cc(C(=O)NCC(c2cccs2)N(C)C)cc(Cl)c1OC(C)C (stereo not drawn)	0	21µM	0	0	?	0
O=C(CCl)N1CCN(S(=O)(=O)c2ccc3c(c2)CCC3)CC1	?	0.651µM	?	0	2.31µM	-66.7
CCOC(=S)SCC(=O)Nc1ncc(C)s1	?	23µM	18µM	?	?	-98
COC(=O)Cn1c(=NC(=O)c2ccc(OC)cc2)sc2cc(OC)ccc21	0	9.2µM	0	0	?	0
O=C(OCC(=O)N1CCOCC1)c1cc(S(=O)(=O)N2CCOCC2)c(Cl)cc1Cl	0	0	0	0	0	-84
COc1ccccc1-c1cn[nH]c1-c1ccc(OCc2ccccc2)cc1O	0	?	?	0	0	-99
CCN(CC)CCCNC(=O)c1ccc2c(Cl)c3c(nc2c1)CCCC3	23µM	16µM	29µM	0	26µM	-
CCc1ccccc1NC(=O)CSc1nnc(-c2cc3cccc(OC)c3o2)n1N	-	-	-	0	-	-
Cc1onc(-c2c(F)cccc2Cl)c1C(=O)Nc1nnc(C2CC2)s1	0	?	0	0	?	0
CCCN1C(=O)Cc2cc(C(=O)NCc3ccc(F)cc3F)ccc21	-	-	-	0	-	-
COc1ccc(NC(=O)CN2C(=O)COc3ccc(S(=O)(=O)N4CCCCC4)cc32)c(OC)c1	0	?	0	0	14.6µM	-54.0
Nc1nonc1-c1nc2ccccc2n1CC(=O)Nc1ccc(F)cc1F	-	-	-	0	-	-
O=C(NCC(c1ccco1)S(=O)(=O)c1cccs1)c1c(F)cccc1F (stereo not drawn)	-	?	-	0	?	-
COc1ccc2cnn(CC(=O)NCc3ccccc3Cl)c(=O)c2c1OC	-	-	-	0	-	-
CCN1C2=NCCCN2c2ccccc21	0	0	0	0	0	0
CC(C)(C)NC(NC(=O)c1cccc(Cl)c1)C(Cl)(Cl)Cl (stereo not drawn)	-	-	-	0	-	-
CSc1sc(C(=O)NC(=O)NCc2ccncc2)c(C)c1-c1ccon1	0	16.4µM	0	0	?	0
CNc1c(Cl)cc(/C=C2\C=Cc3ccccc32)cc1Cl	-	0	-	-	0	-
CC(C)CCN1CCC(N2CCN(S(=O)(=O)c3ccc(F)c(Cl)c3)CC2)C1=O (stereo not drawn)	-	-	-	0	-	-
Cc1ccccc1-c1nc2c(=O)n(C)c(=O)nc-2n(C)n1	-	0.631µM	-	-	0.708µM	-
SMILES	HT1080-NT tox	DT40 TDP1 no CPT	HT1080 IDH1KD tx	12-LOX inh	TDP1 cell CPT	IL-1B inflam inh
COc1cccc(N2CCN(C(=O)CC(C)(C)CC3=NS(=O)(=O)c4ccccc4N3)CC2)c1	0	4.61µM	0	0	14.6µM	0
COc1cccc(N=c2oc3ccccc3cc2-c2nc3ccccc3[nH]2)c1	?	23µM	?	?	23µM	0
Cc1ccc(Nc2nc(N3CCOCC3)c3ccccc3n2)cc1	?	21µM	0	?	21µM	-104
Cc1cccc(OCC(=O)Nc2ccncc2)c1C	0	8.2µM	?	0	12µM	0
COc1ccc(CN2CCC(C(=O)NC(C)c3cccc4ccccc34)CC2)cc1 (stereo not drawn)	0	?	0	-	?	0
CN1CCN(C(=S)c2cn(Cc3cccc(F)c3)c3ccccc23)CC1	0	21µM	0	0	?	0
COc1ccc(C(=O)Nc2ccc3nc(N4CCCCC4)cc(C)c3c2)c(OC)c1	-	?	-	0	0	-
Cc1ccccc1N=Nc1c(O)n(C)c2ccccc12	0	23µM	0	0	?	0
